# Most compounds without a hit are left out; they make up all but 1.3% or so of the library.
# PME-1 primary = blocks human protein phosphatase methylesterase 1; recombinant PME-1, FP-Rh probe fluorescence polarization; inhibition, % at 5.9 µM; 0.53% of 320,000 active;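 active means inhibition above the campaign mean of all compounds plus 3 SD, cut at about 26% in these data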;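 further: competitive labeling of PME-1 active site by serine hydrolase directed probe; 0% = PME-1 with DMSO and 100% = wells lacking PME-1 enzyme; inhibitors block probe labeling so polarization falls and inhibition rises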
# Fam108B inh = Fam108B inhibition, counter-screen for RBBP9 inhibitors; recombinant Fam108B, FP-Rh probe fluorescence polarization; inhibition, % at 9.51 µM; 0.33% of 300,000 active;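 active means inhibition above the screen mean inhibition plus 3 SD, computed separately per campaign, cut at about 18% in these data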;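 further: inhibitors lower polarization as less probe binds the enzyme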
# LYPLA1 counter = counter-screen for PME1 inhibitors: inhibitors of human LYPLA1. recombinant LYPLA1, FP-Rh probe fluorescence polarization. inhibition, % at 5.9 µM. 0.16% of 320,000 active. AID 2174;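 active means inhibition above the mean of all tested compounds plus 3 SD, set per campaign, cut at about 14% in these data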;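 further: inhibitors block serine hydrolase probe labeling of LYPLA1 so polarization falls; 0% = enzyme with DMSO and 100% = wells lacking LYPLA1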
# Target sequence (O75608 whole entry, looked up): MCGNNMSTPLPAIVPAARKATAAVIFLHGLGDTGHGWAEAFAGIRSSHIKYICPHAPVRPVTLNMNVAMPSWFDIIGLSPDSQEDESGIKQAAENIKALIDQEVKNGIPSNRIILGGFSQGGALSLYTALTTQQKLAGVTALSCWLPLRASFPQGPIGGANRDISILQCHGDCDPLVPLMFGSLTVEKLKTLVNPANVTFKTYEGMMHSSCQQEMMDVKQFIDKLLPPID
# PREPL inhibitor = inhibitors of human prolyl oligopeptidase-like enzyme PREPL. recombinant PREPL, fluorescence polarization activity-based probe. inhibition, % at 5.96 µM. 0.68% of 320,000 active. AID 2751; in the data active means inhibition above about 43%;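 further: 0% = enzyme with DMSO and 100% = wells lacking enzyme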
# LYPLA2 counter = counter-screen for PME1 inhibitors: inhibitors of human LYPLA2. 0.38% of 320,000 active. AID 2177. inhibition, % at 5.9 µM. recombinant LYPLA2, FP-Rh probe fluorescence polarization;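 active means inhibition above the screen-wide mean plus 3 SD, limit set per campaign, cut at about 26% in these data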;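 further: 0% = LYPLA2 with DMSO and 100% = wells lacking LYPLA2 enzyme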
# Target sequence (O95372 whole entry, looked up): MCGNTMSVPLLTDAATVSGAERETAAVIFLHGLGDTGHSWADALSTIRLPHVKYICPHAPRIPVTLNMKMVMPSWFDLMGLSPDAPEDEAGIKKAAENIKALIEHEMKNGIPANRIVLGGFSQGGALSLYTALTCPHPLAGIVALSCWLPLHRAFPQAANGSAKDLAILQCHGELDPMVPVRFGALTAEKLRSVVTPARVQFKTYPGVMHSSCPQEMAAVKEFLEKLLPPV
# LYPLA1 confirm = counter-screen for PME1 inhibitors: confirmation of human LYPLA1 inhibitors; shares compounds with LYPLA1 counter; recombinant LYPLA1, FP-Rh probe fluorescence polarization; inhibition, % at 5.9 µM; 69% of 480 active; AID 2233;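 active means mean inhibition across replicates above the hit cutoff set in the primary screen, cut at about 15% in these data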;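 further: loss of FP-Rh probe labeling of LYPLA1 seen as lower polarization; 0% = LYPLA1 with DMSO and 100% = wells lacking LYPLA1 enzyme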
# LYPLA2 confirm = counter-screen for PME1 inhibitors: confirmation of human LYPLA2 inhibitors. recombinant LYPLA2, FP-Rh probe fluorescence polarization. 72% of 1,100 active. inhibition, % at 5.9 µM. shares compounds with LYPLA2 counter;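 active means mean inhibition across replicates above the hit cutoff set in the primary screen, cut at about 26% in these data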;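 further: blocked labeling of the enzyme by serine hydrolase FP-Rh probe lowers polarization; 0% = enzyme with DMSO and 100% = wells lacking LYPLA2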
# The depositor's hits bear a star; nt = no result shown.
SMILES,PME-1 primary,Fam108B inh,LYPLA1 counter,PREPL inhibitor,LYPLA2 counter,LYPLA1 confirm,others
Cc1ccc(N2CCOCC2)c2c1C(=O)c1ccccc1C2=O,8,3,1,10,-1,nt,
Cc1ccc(CN2CCN(/N=C\c3cccc([N+](=O)[O-])c3)CC2)cc1,-5,0,17*,35,28*,19*,LYPLA2 confirm=35*
CCCCC1OC23CCCCC2C(C#N)(C#N)C1(C#N)C(=N)O3 (stereo not drawn),10,4,15*,11,17,2,
COCCn1c(=O)[nH]c2cc(C(=O)N3CCN(c4cccc(Cl)c4)CC3)ccc2c1=O,-1,-3,52*,22,-8,1,
CC#CC(=O)N1CCC(n2nccc2NC(=O)c2ccc3c(c2)OCO3)CC1,4,5,26*,17,31*,37*,LYPLA2 confirm=30*
Cc1ccc(C(=O)O)cc1NC(=S)NC(=O)Cc1ccccc1,4,-2,2,1,3,nt,
CC/C(C)=C1\SC(N2CCN(c3cccc(C(F)(F)F)c3)CC2)=NC1=O,-5,1,3,19,33*,nt,LYPLA2 confirm=31*
CN(Cc1ccco1)C(=O)c1ccc(OC2CCN(Cc3ccccn3)CC2)cc1,-6,1,3,3,6,nt,
O=C(Oc1ccc(N(Cc2cccs2)C2=NS(=O)(=O)c3ccccc32)cc1)c1ccco1,0,-3,0,42,-4,nt,
O=C(O)c1cc(NN=C2c3ccccc3-c3ccccc32)ccc1Cl,35*,7,16*,23,13,16*,
COc1ccccc1C1CC(c2ccc(Cl)cc2Cl)Nc2nc(N)nn21 (stereo not drawn),0,4,-1,40,43*,nt,LYPLA2 confirm=34*
C=CCn1c(SCC(=O)N2CCCC2=O)nc2sc(CC)cc2c1=O,37*,nt,21*,16,38*,4,LYPLA2 confirm=-3
CCS(=O)(=O)Nc1ccc2[nH]c(=O)[nH]c2c1,-3,5,4,33,10,nt,
O=C1NC(=S)S/C1=C\c1coc2ccccc2c1=O,4,3,17*,6,7,-2,
CCCCCCN1C=CC(=C/C=C(\C#N)C(=O)OCC)C=C1,-8,2,25*,26,41*,27*,LYPLA2 confirm=35*
O=C(/C=C/c1ccccc1)N1CCN(CCN2C(=O)c3cccc4cccc(c34)C2=O)CC1,-3,-3,37*,-7,64*,35*,LYPLA2 confirm=59*
COc1cc(C2CC(=O)Oc3c(C(CCN4CCN(c5ccccc5)CC4)c4ccc(N(C)C)cc4)c(OC)cc(OC)c32)cc(OC)c1OC (stereo not drawn),6,-5,2,32,2,nt,
C(=C\c1ccccc1)/CN1CCN(c2ncnc3c2oc2ccccc23)CC1,0,-2,15*,-118,35*,23*,LYPLA2 confirm=32*
O=c1[nH]c(Nc2ccc3c(c2)OCCO3)nnc1Cc1ccccc1,3,6,-1,-6,-1,nt,
COc1ccccc1C(=O)Nc1ccc2c(c1)nc1n2CCN(Cc2ccccc2)C1,-18,1,28*,-2,11,4,
COc1ccc2[nH]c(C(=O)N3CCC(CO)(Cc4cccc(C(F)(F)F)c4)CC3)c(C)c2c1,4,5,19*,7,4,26*,
Cc1ccc(OCC(O)Cn2c(=N)n(CCN3CCCCC3)c3ccccc32)cc1 (stereo not drawn),-3,6,-1,41,5,nt,
COc1ccc2nc(NC(=O)c3cc(C)oc3C)sc2c1,-1,-4,-3,-6,-7,nt,
COc1cccc(/C=N/Nc2ccnc(=O)[nH]2)c1O,2,0,-1,3,-2,nt,
Cn1c(=O)[nH]c2nnc(-c3ccc(Cl)c(Cl)c3)nc2c1=O,14,6,14*,4,3,24*,
SMILES,PME-1 primary,Fam108B inh,LYPLA1 counter,PREPL inhibitor,LYPLA2 counter,LYPLA1 confirm,others
O=C(Nc1cccc([N+](=O)[O-])c1)c1cccc(C(=O)Nc2cccc([N+](=O)[O-])c2)c1,1,-2,-4,2,-2,nt,
O=C(Oc1ccc(Cl)cc1)c1ccc(N2CCOCC2)c([N+](=O)[O-])c1,-3,0,4,37,33*,nt,LYPLA2 confirm=28*
Cc1cccnc1NC(=O)C(C)N1C(=O)c2ccccc2C1=O (stereo not drawn),-3,0,2,0,2,nt,
COC(CNC(=O)C1CCN(C(=O)c2cc3oc(C)cc3n2Cc2c(F)cccc2Cl)CC1)OC,-3,4,-1,42,-3,nt,
O=C(CCC(=O)OCc1ccc(Br)cc1)Nc1ccccc1,-5,0,1,4,-4,nt,
COC(=O)/C(C#N)=C\c1c(OC)[nH]c2ccccc12,-2,3,20*,-2,-1,3,
O=C(c1ccc(S(=O)(=O)N2CCCCC2)cc1)N1CCN(CCN2C(=O)c3cccc4cccc(c34)C2=O)CC1,4,3,20*,8,35*,42*,LYPLA2 confirm=60*
Cc1cc(S(=O)(=O)N2CCCC2)ccc1OCC(=O)N1CCOCC1,2,-2,-2,5,-3,nt,
CCN1C(=O)c2cccc3c(NS(=O)(=O)c4ccc(NC(C)=O)cc4)ccc1c23,-1,-1,3,5,-2,nt,
CN(C)CCCNCC(=O)c1c(-c2ccccc2)n(C)c2ccccc12,-6,5,1,-8,3,nt,
CCc1nnc(NC(=O)c2ccc3ccccc3n2)s1,-2,-2,-1,3,4,nt,
COc1ccc(S(=O)(=O)Nc2ccc(Cc3ccncc3)cc2)cc1C,19,-6,36*,-10,4,47*,
Cc1ccc(OCC(=O)NN=C2C3CC4CC(C3)CC2C4)cc1,5,nt,3,-2,9,nt,
COc1cc2c(cc1OC)CN(C(=O)C1CCCN(C(=O)c3ccc(Cl)cc3)C1)CC2 (stereo not drawn),3,nt,-3,13,-6,nt,
O=[N+]([O-])c1ccc2c(c1)C(N1CCOCC1)/C(=C/COc1ccc3ccccc3c1Br)O2 (stereo not drawn),2,-2,-1,33,-4,nt,
CC1CCN(CC(=O)NCc2ccco2)CC1,0,1,-1,5,9,nt,
COc1cc(NC(=O)Cn2ncc3c2-c2ccccc2OC3)cc(OC)c1OC,21,13,20*,-5,11,2,
O=c1[nH]nc(CNc2ccc(O)cc2)c2ccccc12,45*,8,16*,41,34*,5,LYPLA2 confirm=5
O=C(COc1ccccc1Cl)Nc1ccccc1C(=O)N1CCCCC1,2,1,-1,21,-5,nt,
CC(C)Oc1ccc(C(=O)Nc2ccc(N3CCN(C(=O)c4ccco4)CC3)cc2)cc1,-3,2,3,8,8,nt,
O=C(O)c1ccccc1C1=Nc2ccc(O)cc2Oc2cc(O)ccc21,17,18,19*,17,27*,16*,LYPLA2 confirm=0
CN(C)S(=O)(=O)c1ccc(C(=O)NC(=O)CSc2nncs2)cc1,nt,nt,nt,0,nt,nt,

# Compound activity from PubChem.
